Here are results for four compounds from PubChem BioAssay (NCATS).

Unmarked numbers belong to inactive results. Results filed as inconclusive are left out. Activity calls are given as the source filed them. Unless noted, calls follow the shape of the dose curve; as a rule, active = well fitted curve in the direction sought with a large enough effect; inconclusive = small, poorly fitted or top-dose-only effect, or another doubt; inactive = no such curve, though single readings can be large; an effect the other way counts as inactive or inconclusive.

A short description of test [1]: Cell Viability - HepG2 (AID 433; calls by dose curve;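 also: potency is read from the fitted curve at half-maximal effect; cells exposed to compound for 40 hours; potency for ATP loss meaning cytotoxicity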). Particulars: qHTS. The procedure, abridged:
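HepG2 hepatocellular carcinoma cells (1500/well) were treated with compounds for 40 h at 37 °C in complete medium; intracellular ATP was read by CellTiter-Glo luminescence. Data were normalized to DMSO and 100 uM tamoxifen, and AC50 came from Hill fits.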

Test [2] can be described thus: Cell Viability - SH-SY5Y (AID 544).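 Also: cells exposed to compound for 40 hours; nearly all actives have a fitted effect of over 55% in size.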 The conditions noted are these: SH-SY5Y neuroblastoma cell viability; viability change, negative = cytotoxic: at 92.2 µM (top of the series). An outline of the steps:
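Cytotoxicity measured via ATP-dependent luciferase luminescence (CellTiter-Glo) following 40 h, 37 °C exposure of 1500 SH-SY5Y cells per well. Concentration-response data were fitted with the standard Hill equation to give AC50.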

Test [3] is described as follows: Cell Viability - Mesenchymal (AID 546).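 Also: cells exposed to compound for 40 hours before reading.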 Particulars: mesenchymal cells viability, qHTS; series mostly up to 91.7 µM. The procedure, abridged:
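In this qHTS cytotoxicity format, glomerulus-derived human mesenchymal kidney cells received compound for 40 hr, then luciferase-based ATP quantitation. Concentration-response data were fitted with the Hill equation.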

A short description of test [4]: Cellular Toxicity (caspase-3) HepG2 (AID 654).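 Also: cells exposed to compound for 16 hours before reading; 0% = DMSO alone and 100% = caspase signal from 100 µM tamoxifen.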 Particulars: HepG2 caspase-3 activation, luminescence, 0% = DMSO only, 100% = tamoxifen; series mostly up to 92.2 µM. The procedure, abridged: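 Caspase 3/7 activation is measured as a luminescence increase (aminoluciferin substrate) after 16 h compound exposure of human hepatocarcinoma HepG2 cells. AC50 values are Hill fits, scaled between DMSO baseline and 100 uM tamoxifen stimulation.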

Test [5] is described as follows: Cellular Toxicity (caspase-3) Mesangial (AID 660).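 Also: combined caspase 3 and 7 activity read by Caspase-Glo luminescence; cells exposed to compound for 16 h before the caspase read.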 The conditions noted are these: mesangial cells, normalized: DMSO 0%, 100 µM tamoxifen 100%; series mostly up to 91.7 µM. An outline of the steps: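 Caspase 3/7 activation measured by Caspase-Glo 3/7 luminescence (20 min, room temperature) following 16 h exposure of mesangial cells (1000/well); AC50 from Hill-equation fit, normalized to DMSO and 100 uM tamoxifen.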

A short description of test [6]: Cellular Toxicity (caspase-3) SK-N-SH (AID 661).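 Also: 0% = DMSO basal and 100% = 10 µM staurosporine.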 The conditions noted are these: SK-N-SH caspase-3 activation, qHTS; series mostly up to 91.7 µM. The procedure, abridged: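 Caspase 3/7 activation was read by luminogenic substrate cleavage after 16 hour treatment of SK-N-SH cells. Signal was scaled between DMSO and 10 uM staurosporine, and concentration-response data were fitted with the Hill equation for AC50.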

A short description of test [7]: Cellular Toxicity (caspase-3) Hek293 (AID 664).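 Also: cells exposed to compound for 16 h at 37 °C before readout.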 Particulars: HEK293 caspase-3 activation, DMSO = 0%, 100 µM tamoxifen = 100%; at 92.2 µM (top of the series). An outline of the steps:
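Concentration-response qHTS: caspase 3/7 activation measured by luminescent aminoluciferin substrate cleavage after 16 h compound exposure of Hek 293 cells. AC50 from Hill equation, with DMSO as basal and 100 uM tamoxifen as 100%.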

Test [8] can be described thus: Cellular Toxicity (caspase-3) NIH 3T3 (AID 666).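 Also: caspase signal read after 16 h compound exposure.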 The conditions noted are these: NIH 3T3 caspase-3 activation, apoptosis/toxicity; series mostly up to 92.2 µM. An outline of the steps: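 Caspase-Glo 3/7 luminescence reported caspase activation in 1000 NIH 3T3 cells/well after 16 h compound exposure at 37 C. DMSO set basal and 100 uM tamoxifen set 100% stimulation; concentration-response modeled with the Hill equation for AC50.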

A short description of test [9]: Cell Viability - LYMP2-023 (AID 975).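 Also: cellular ATP measured by luciferase luminescence as viability proxy; cells exposed to compound for 24 hours at 37 °C; plate controls were DMSO only for no effect and 92 µM tetraoctylammonium bromide control for full effect; nearly all actives have a fitted effect of over 55% in size.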 The conditions noted are these: LYMP2-023 lymphoblastoid cell viability; series mostly up to 92.2 µM. An outline of the steps:
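Intracellular ATP, read by CellTiter-Glo luminescence, reports viability after 24 hr compound exposure at 37 C. 2500 lymphoblastoid cells/well (LYMP2-023) seeded 5 hr beforehand; Hill fits give AC50; positive control tetraoctylammonium bromide.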

Test [10] is described as follows: Cell Viability - LYMP2-014 (AID 983).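 Also: plate controls were DMSO only for no effect and 92 µM tetraoctylammonium bromide for full effect; nearly all actives have a fitted effect of over 50% in size.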 Particulars: LYMP2-014 lymphoblastoid cells, viability qHTS; series mostly up to 92.2 µM. The procedure, abridged: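 Intracellular ATP loss, read by luciferase luminescence, measures acute cytotoxicity after 24 h compound exposure of lymphoblastoid LYMP2-014 cells (2500/well, 37 C). Concentration-response data fitted to the Hill equation for AC50.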

Test [11] in a line: Cell Viability - LYMP2-026 (AID 989). Also: % is scaled to controls: 0 for no effect and ±100 for the full control effect; nearly all actives have a fitted effect of over 50% in size. Particulars: LYMP2-026 lymphoblastoid cell viability, qHTS; series mostly up to 92.2 µM. The procedure, abridged:
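Cytotoxicity read as ATP-dependent luminescence (CellTiter-Glo, 30 min room temperature) after 24 h compound treatment at 37 C. LYMP2-026 lymphoblastoid line seeded at 2500 cells/well; AC50 derived by standard Hill equation.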

Test [12] deals with Peroxisome proliferator-activated receptor delta (Homo sapiens) (UniProt Q03181). As to the kind of experiment: qHTS assay for small molecule agonists of peroxisome proliferator-activated receptor delta signaling (AID 588534; calls by dose curve;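 also: 0% = DMSO basal wells and 100% = positive control agonist at 10 µM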). The conditions noted are these: HEK293T PPARdelta-UAS-bla, beta-lactamase ratio, 18 h; series mostly up to 76.7 µM. An outline of the steps:
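Agonist-mode beta-lactamase reporter readout (CCF4 dye, 2 h at RT) after 18 h at 37 °C exposure to a titration; Hill-equation fitting gave EC50 and maximal response.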

The target of test [13] is Vitamin D3 receptor (Homo sapiens) (UniProt P11473). The test is described as follows: qHTS assay for small molecule antagonists of vitamin D receptor signaling (AID 588541; calls by dose curve;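 also: receptor activated by calcitriol during compound treatment; % is scaled to controls: 0 for no effect and ±100 for the full control effect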). Particulars: HEK293T VDR-UAS-bla, beta-lactamase ratio, antagonist mode; series mostly up to 76.7 µM. The procedure, abridged:
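VDR-UAS-bla HEK293T cells (2000/well, 2% charcoal-stripped FBS) were treated with titrated compounds plus 1-alpha,25-dihydroxyvitamin D3 (50 nM or 3 nM final) for 16 h at 37 C. CCF4 beta-lactamase fluorescence was read; Hill fits gave IC50.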

For test [14] the target is unchanged. As to the kind of experiment: qHTS assay for small molecule agonists of vitamin D receptor signaling (AID 588543; calls by dose curve;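 also: 0% = DMSO basal and 100% = reference agonist control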). Particulars: HEK293T VDR-UAS-bla, beta-lactamase ratio, 16 h; series mostly up to 76.8 µM. The procedure, abridged:
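GeneBLAzer VDR-UAS-bla HEK293T cells in 2% charcoal-stripped FBS medium were dosed with compound titrations for 16 h at 37 °C; CCF4 β-lactamase readout (405 nm ex, 460/530 nm em). EC50 and efficacy from Hill fits, normalized to 50 nM calcitriol (100%) and DMSO (0%).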

Test [15] deals with Voltage-gated inwardly rectifying potassium channel KCNH2 (Homo sapiens) (UniProt Q12809). The test is described as follows: qHTS Assay for Small Molecule Inhibitors of the Human hERG Channel Activity (AID 588834).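 Also: lower thallium flux fluorescence means stronger hERG block; nearly all actives have a fitted effect of over 50% in size.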 Also: potency is read from the fitted curve at half-maximal effect. The conditions noted are these: U2OS BacMam hERG, FluxOR thallium flux fluorescence; series mostly up to 92.2 µM. The procedure, abridged: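 In hERG-transduced U2OS cells, dye-loaded for 1 hr at room temperature in dark, test compounds incubated 10 min at 37 °C before thallium stimulation. AC50 values derived by Hill modelling of concentration-response.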
Sequence of Voltage-gated inwardly rectifying potassium channel KCNH2 (Homo sapiens) (Q12809 whole entry, looked up): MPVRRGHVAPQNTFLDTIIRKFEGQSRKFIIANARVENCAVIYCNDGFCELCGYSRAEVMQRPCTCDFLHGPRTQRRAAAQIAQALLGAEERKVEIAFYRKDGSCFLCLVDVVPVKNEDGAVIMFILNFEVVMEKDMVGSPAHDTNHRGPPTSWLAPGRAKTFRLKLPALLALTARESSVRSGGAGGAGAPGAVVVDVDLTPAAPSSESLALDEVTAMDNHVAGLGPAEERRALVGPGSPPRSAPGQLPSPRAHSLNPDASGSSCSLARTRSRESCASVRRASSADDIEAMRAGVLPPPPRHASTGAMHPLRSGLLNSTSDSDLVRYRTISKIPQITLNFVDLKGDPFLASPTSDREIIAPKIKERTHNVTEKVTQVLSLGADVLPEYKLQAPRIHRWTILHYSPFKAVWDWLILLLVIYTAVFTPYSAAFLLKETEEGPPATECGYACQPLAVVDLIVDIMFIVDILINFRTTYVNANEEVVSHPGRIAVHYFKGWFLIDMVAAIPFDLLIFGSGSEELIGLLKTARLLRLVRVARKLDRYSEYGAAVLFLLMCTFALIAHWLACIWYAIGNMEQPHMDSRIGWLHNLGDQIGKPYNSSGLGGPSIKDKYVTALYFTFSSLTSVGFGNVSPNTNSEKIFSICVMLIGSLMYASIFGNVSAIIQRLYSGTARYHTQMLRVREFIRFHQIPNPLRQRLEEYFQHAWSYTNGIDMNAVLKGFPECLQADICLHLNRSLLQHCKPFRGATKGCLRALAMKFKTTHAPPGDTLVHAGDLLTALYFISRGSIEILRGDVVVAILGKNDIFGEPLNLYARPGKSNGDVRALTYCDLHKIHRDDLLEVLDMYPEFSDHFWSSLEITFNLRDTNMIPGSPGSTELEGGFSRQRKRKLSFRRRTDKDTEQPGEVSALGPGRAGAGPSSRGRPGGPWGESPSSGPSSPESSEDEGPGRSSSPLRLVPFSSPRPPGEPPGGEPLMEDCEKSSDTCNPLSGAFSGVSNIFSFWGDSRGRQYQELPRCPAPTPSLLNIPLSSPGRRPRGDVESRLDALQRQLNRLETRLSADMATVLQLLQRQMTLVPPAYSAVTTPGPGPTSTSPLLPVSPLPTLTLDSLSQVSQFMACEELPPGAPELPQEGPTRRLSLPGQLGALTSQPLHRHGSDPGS

Test [16] is described as follows: qHTS assay for small molecule activators of the p53 signaling pathway (AID 651743; active = well fitted activation curve with a large enough effect in the signal ratio, not every such curve was filed as active; the % refers to the signal ratio; also: % of control where 0% means no effect). The conditions noted are these: HCT-116 p53RE-bla, beta-lactamase FRET ratio, 16 h; activation: active compounds read high. An outline of the steps: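 Agonist-mode quantitative HTS in HCT-116 cells carrying a p53-response-element beta-lactamase reporter; 16 h compound treatment at 37 C, then FRET substrate loading for 2 h at room temperature and fluorescence read.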

Test [17] can be described thus: qHTS assay for small molecule disruptors of the mitochondrial membrane potential - 1 hr assay (AID 651754; calls by dose curve; also: % is scaled to controls: 0 for no effect and ±100 for the full control effect; nearly all actives have a fitted effect of over 35% in size). The conditions noted are these: series mostly up to 92.2 µM. An outline of the steps:
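Mitochondrial potential in living HepG2 cells after 1 hr compound treatment at 37C was read with Mito-MPS dye added for a further 30 min. Red aggregate and green monomer fluorescence were measured; loss of potential leaves dye as cytoplasmic monomers.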

Test [18] deals with Nuclear receptor ROR-gamma (Homo sapiens) (UniProt P51449). As to the kind of experiment: qHTS assay for small molecule antagonists of the retinoid-related orphan receptor gamma (ROR-gamma) signaling pathway (AID 651802).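 Also: CHO cells with doxycycline-induced ROR-gamma expression; luciferase reporter luminescence driven by ROR response element; % is scaled to controls: 0 for no effect and ±100 for the full control effect; nearly all actives have a fitted effect of over 60% in size.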 The conditions noted are these: ROR-gamma antagonist cell reporter assay; series mostly up to 92.2 µM. An outline of the steps:
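Luminescence (One-Glo, 30 min RT) measured 16 h after compound addition and doxycycline induction at 37C. Reporter: RORE-luciferase under TET-inducible ROR-gamma in CHO cells.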

Test [19] can be described thus: qHTS assay for small molecule agonists of the antioxidant response element (ARE) signaling pathway measured by Nrf2-dependant transcriptional activity - cell viability counter screen (AID 720653; active = well fitted curve in the direction sought with a large enough effect in the repeat runs; an effect the other way counts as inactive or inconclusive; also: % is scaled to controls: 0 for no effect and ±100 for the full control effect). Particulars: ARE-bla HepG2 viability, CellTiter-Glo ATP luminescence, 16 h; active compounds read low. The procedure, abridged: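 ARE-bla HepG2 cells (2,000/well) rested 5 hrs at 37C/5% CO2, then exposed to compounds in DMSO for 16 hrs. Viability was read in the same wells as intracellular ATP by luminescence, 30 min at room temperature after reagent addition.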

A short description of test [20]: Cellular Toxicity (caspase-3) HUV-EC-C (AID 656). Particulars: HUV-EC-C cells, caspase-3 activation (apoptosis), vehicle = 0, 100 µM tamoxifen = 100%; series mostly up to 92.2 µM. An outline of the steps:
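HUV-EC-C endothelial cells, 1000/well, were pre-incubated 5 hr at 37°C, then exposed to compounds for 16 hr at 37°C. Caspase-Glo 3/7 luminescence was read after 20 min at room temperature. AC50 came from Hill fits, normalized to DMSO and 100 uM tamoxifen.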

Sequence of Peroxisome proliferator-activated receptor delta (Homo sapiens) (Q03181 whole entry, looked up): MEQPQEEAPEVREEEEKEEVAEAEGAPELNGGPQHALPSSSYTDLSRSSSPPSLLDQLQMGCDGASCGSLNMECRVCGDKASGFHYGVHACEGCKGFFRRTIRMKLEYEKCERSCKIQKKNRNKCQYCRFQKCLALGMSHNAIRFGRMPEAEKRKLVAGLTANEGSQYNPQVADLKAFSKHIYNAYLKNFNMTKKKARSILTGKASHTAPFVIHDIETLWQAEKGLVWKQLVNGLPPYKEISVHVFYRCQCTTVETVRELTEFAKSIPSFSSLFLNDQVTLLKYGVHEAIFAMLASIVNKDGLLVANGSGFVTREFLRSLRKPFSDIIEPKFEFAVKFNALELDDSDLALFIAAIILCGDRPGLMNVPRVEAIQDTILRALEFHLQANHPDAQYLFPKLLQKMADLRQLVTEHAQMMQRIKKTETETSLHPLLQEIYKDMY
Sequence of Nuclear receptor ROR-gamma (Homo sapiens) (P51449 whole entry, looked up): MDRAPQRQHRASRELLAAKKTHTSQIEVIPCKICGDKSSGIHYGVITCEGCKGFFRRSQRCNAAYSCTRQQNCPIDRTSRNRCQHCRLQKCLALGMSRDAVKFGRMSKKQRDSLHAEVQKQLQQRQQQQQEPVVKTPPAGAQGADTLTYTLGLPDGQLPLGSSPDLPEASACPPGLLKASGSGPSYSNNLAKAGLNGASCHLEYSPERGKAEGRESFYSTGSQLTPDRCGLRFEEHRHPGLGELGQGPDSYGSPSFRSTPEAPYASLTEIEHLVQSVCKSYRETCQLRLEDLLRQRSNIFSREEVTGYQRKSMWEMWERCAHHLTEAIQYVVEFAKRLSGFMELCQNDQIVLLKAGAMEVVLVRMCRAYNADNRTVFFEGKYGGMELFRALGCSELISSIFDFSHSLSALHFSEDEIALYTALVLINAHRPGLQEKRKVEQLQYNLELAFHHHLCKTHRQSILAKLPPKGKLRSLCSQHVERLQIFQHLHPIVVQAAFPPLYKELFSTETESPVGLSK
Sequence of Vitamin D3 receptor (Homo sapiens) (P11473 whole entry, looked up): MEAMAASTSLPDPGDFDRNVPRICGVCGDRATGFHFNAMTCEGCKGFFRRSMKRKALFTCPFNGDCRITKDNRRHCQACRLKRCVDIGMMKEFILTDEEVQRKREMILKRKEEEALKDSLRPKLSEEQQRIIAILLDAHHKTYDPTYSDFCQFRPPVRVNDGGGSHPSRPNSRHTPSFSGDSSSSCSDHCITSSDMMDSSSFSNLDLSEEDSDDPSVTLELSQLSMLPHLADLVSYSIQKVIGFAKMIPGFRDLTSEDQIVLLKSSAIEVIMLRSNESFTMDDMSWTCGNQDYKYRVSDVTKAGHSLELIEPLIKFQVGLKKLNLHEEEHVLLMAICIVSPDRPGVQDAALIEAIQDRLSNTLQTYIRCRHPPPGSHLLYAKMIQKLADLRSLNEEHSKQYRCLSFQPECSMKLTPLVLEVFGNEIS

Consider `COc1c(C(C)(C)C)cc([N+](=O)[O-])c(C)c1[N+](=O)[O-]`, for which the Potency is greater than 92 µM in [1] and 31.6 µM (active) in [15]. The Potency result in test [2], in test [3], in test [6], in test [8], in test [9] and in [10] was “inactive” throughout. The Potency entry in [11], in test [17] and in test [18] was “inactive” in each case. Also, the compound was called inactive in test [4], in [5], in test [12], in test [13] and in test [14]. The caspase-3 activation in [7] is 1.65%. Also, the activation in test [16] is -1.58%. Further, the max response in test [19] is 4.77%.
For the compound `ClC(Br)Br`, the Potency in [1] was greater than 92 µM. Also, the Potency result in test [2], in test [3], in test [6], in test [8], in test [9] and in [10] was “inactive” in each case. Also, the Potency result in test [11], in test [15], in test [17] and in [18] was “inactive” throughout. Moreover, the compound was called inactive in test [4], in [5] and in test [12]. In test [7], the caspase-3 activation was -0.91%. Moreover, the activation in [16] was 6.47%. In addition, the max response in test [19] was 0.446%.
As to `Brc1ccc(Oc2ccc(Br)cc2Br)c(Br)c1`, the Potency entry in [3], in test [8], in test [9], in [10], in test [11] and in test [18] was “inactive” each time. Besides, the call in test [20], in [5], in test [13] and in test [14] was inactive. Moreover, the caspase-3 activation in [7] was 19.3%. Further, the activation in test [16] is 2.43%. In addition, the max response in test [19] is -0.481%.
In the case of `CC(C)(COCC1CO1)COCC1CO1` (stereo not given), the Potency in test [1] was greater than 92 µM. The compound was classed as inactive in test [4], in [5], in [12], in test [13] and in [14]. Further, the Potency result in [6], in [8], in test [10], in test [11], in test [15] and in test [17] was “inactive” each time. The Potency entry in [18] was “inactive”. For the same compound, the caspase-3 activation in test [7] was 0.0543%. Moreover, the activation in test [16] was 6.6%. Besides, the max response in [19] was 1.11%.
